CD40 NFkB inh: CD40 pathway inhibition in BL2 cells; BL2 NF-kB luciferase reporter, CD40L-induced, 4 h; inhibition, % at 10 µM; 83,000 compounds, 0.94% hits; AID 1053188;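 active means mean inhibition of at least 50% with a set share of replicates also reaching that level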;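 further: 0% = neutral control wells and 100% = IKK inhibitor VII at 50 µM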
* marks the source's active call; other numbers are inactive results; [ ] = another dose, or the depositor's remark. This is one part of a sample in which hits are shown more often than they occur.

SMILES | CD40 NFkB inh
C[C@@H]1CN([C@@H](C)CO)C(=O)Cc2cc(NC(=O)Nc3ccc(C(F)(F)F)cc3)ccc2O[C@H]1CN(C)Cc1ccccc1 | -3.7
O=C(Nc1ccc(N2CCOCC2)cc1)c1cnccn1 | 81.3*
CO[C@H]1CN(C)C(=O)c2ccc(NC(C)=O)cc2OC[C@@H](C)N(C(=O)c2cnccn2)C[C@H]1C | 8.5[25 µM]
CO[C@@H]1CN(C)C(=O)c2ccc(NC(=O)C3CCCC3)cc2OC[C@@H](C)N(C(=O)c2ccccc2)C[C@H]1C | -3.4
CCCn1c(C)cc(C(=O)Cn2nnc3ccccc3c2=O)c1C | 23.6
Cc1cccc(S(=O)(=O)N2C[C@H]3[C@@H](c4ccccc42)[C@H](CO)N3CC2CCCC2)c1 | 12.7[25 µM]
O=C(C1CCCC1)N1CC(=O)N2[C@H](CO)[C@@H](c3ccc(C#CCc4ccccc4)cc3)[C@H]2C1 | 42.6
Cc1noc(C)c1S(=O)(=O)Nc1ccc2c(c1)CC(=O)N([C@@H](C)CO)C[C@H](C)[C@@H](CN(C)C(=O)Nc1cccc3ccccc13)O2 | 0.5[25 µM]
CC(C)NC(=O)NCC[C@H]1CC[C@@H](NS(=O)(=O)c2ccc(Oc3ccccc3)cc2)[C@H](CO)O1 | -6.6[25 µM]
CCN(CC)CC(=O)Nc1c(C)cc(C(C)(C)C)cc1C | -37.7
N#C[C@@H]1[C@@H](c2ccc(C#Cc3ccccc3F)cc2)[C@H](CO)N1C(=O)c1cccnc1 | -23.9[25 µM]
Cc1ccc(-c2cc(C(=O)N3CCCC(C(F)(F)F)C3)c3ccccc3n2)o1 (centres undefined) | 104.6*
O=C(C#Cc1ccccc1)c1ccccc1 | 89.0*
C[C@@H]1CN([C@H](C)CO)C(=O)c2c(c3ccccc3n2C)-c2ccccc2CO[C@@H]1CN(C)Cc1ccc(Cl)c(Cl)c1 | 16.5[25 µM]
Cc1ccccc1S(=O)(=O)NCC[C@@H]1CC[C@H](NC(=O)C2CCCC2)[C@@H](CO)O1 | -2.1
Cc1ccc(OCC(=O)N2CCc3ccccc3C2)cc1C | -13.4
Cc1ccc2nc(N(CCCN(C)C)C(=O)CS(=O)(=O)c3ccccc3)sc2c1 | 2.0
Cn1cccc1C(=O)OCC(=O)NCc1ccc2c(c1)OCO2 | -16.8
O=C(C1CCOCC1)N1CC(=O)N2[C@H](CO)[C@@H](c3ccc(C#CCc4ccccc4)cc3)[C@H]2C1 | -6.1[25 µM]
CC(=O)Nc1ccc(Sc2ccc([N+](=O)[O-])o2)cc1 | 86.3*
N#Cc1ccccc1COC(=O)c1cc(S(=O)(=O)N2CCOCC2)ccc1F | 11.5
O=C(Cn1cnnn1)NCCc1ccc(Cl)cc1Cl | 8.1
N#C[C@H]1[C@@H](c2ccc(C#Cc3ccccc3F)cc2)[C@@H](CO)N1C(=O)C1CCCCC1 | 28.8
COc1cccc(NC(=O)N2CC(=O)N3[C@H](C2)[C@@H](c2ccc(C#CC4CCCC4)cc2)[C@@H]3CO)c1 | 10.3
CN1C(=O)c2cc(NC(=O)c3cnccn3)ccc2OC[C@H]2O[C@H](CC(=O)NCC3CC3)CC[C@H]21 | -0.2
SMILES | CD40 NFkB inh
O=C(C1CCOCC1)N1CC(=O)N2[C@@H](CO)[C@@H](c3ccc(C#CCc4ccccc4)cc3)[C@@H]2C1 | 5.3[25 µM]
CCCC#Cc1ccc([C@H]2[C@@H](CO)N3CCCCN(S(C)(=O)=O)C[C@H]23)cc1 | -2.6[25 µM]
C[C@@H]1CN([C@@H](C)CO)C(=O)CCCn2cc(nn2)CO[C@@H]1CN(C)Cc1ccc2cccnc2c1 | -9.5[25 µM]
Cc1nnc(NC(=O)c2cc3ccccc3o2)s1 | -71.8
COc1ccc(NC(=O)N2CCC3(CC2)CN(C(=O)C2CCC2)[C@H](CO)c2c3c3ccc(OC)cc3n2C)cc1 | 7.3[25 µM]
COc1ccc(S(=O)(=O)Nc2ccc3c(c2)C(=O)N([C@@H](C)CO)C[C@@H](C)[C@@H](CN(C)Cc2ccc(C(F)(F)F)cc2)OCCCC[C@@H](C)O3)cc1 | 56.8*[25 µM]
O=C(CN1CCOCC1)N1CCCCN2[C@@H](CO)[C@@H](c3ccc(/C=C/c4ccccc4)cc3)[C@@H]2C1 | -7.7[25 µM]
CN1CCN(C(=O)C[C@@H]2CC[C@@H]3[C@H](COC[C@H](O)CN3Cc3cccc(-c4ccncc4)c3)O2)CC1 | -6.5[25 µM]
C[C@@H](O)C#Cc1ccc([C@H]2[C@H](CO)N3CCCCN(C(=O)c4ccncc4)C[C@@H]23)cc1 | 4.3[25 µM]
COc1cccc(NC(=O)N2CC(=O)N3[C@H](C2)[C@H](c2ccc(C4=CCCCC4)cc2)[C@@H]3CO)c1 | 13.9[25 µM]
COc1ccc(NC(=O)Nc2ccc3c(c2)C(=O)N([C@@H](C)CO)C[C@@H](C)[C@H](CN(C)Cc2ccc(C(F)(F)F)cc2)OCCCC[C@@H](C)O3)cc1 | 6.8
O=C([C@@H]1[C@@H](CO)[C@@H]2Cn3c(ccc(-c4cccnc4)c3=O)[C@@H]2N1CCC(F)(F)F)N1CCOCC1 | -2.5[25 µM]
O=C(C1CCOCC1)N1CC(=O)N2[C@H](CO)[C@H](c3ccc(C#CCc4ccccc4)cc3)[C@H]2C1 | 36.7[25 µM]
O=C(C[C@@H]1C[C@@H]2c3cc(NC(=O)NC4CCCC4)ccc3O[C@@H]2[C@H](CO)O1)NCc1cccnc1 | -3.5
O=C(NC1CCC1)[C@@H]1[C@@H](CO)[C@@H]2Cn3c(cccc3=O)[C@H]1N2CC1CCCCC1 | 2.0
CNC[C@@H]1Oc2ccccc2CC(=O)N(C)C[C@H]1C | -5.2
Cc1ccc(NCC(=O)N/N=C/c2ccncc2)cc1 | 4.8
O=C(O)c1cccnc1SCCc1ccccc1 | -58.4
CCCCCC(=O)N/N=C/c1ccc([N+](=O)[O-])o1 | 6.7
C[C@H]1C[C@H]2[C@@H]3CCC4=CC(=O)C=C[C@]4(C)[C@@]3(Cl)[C@@H](O)C[C@]2(C)[C@@]1(O)C(=O)CO | 29.5
CCCCCCCN1N=C(C)C(C(=O)c2ccccc2)C1=O (centres undefined) | 11.0
CCC(=O)N1CC(=O)N2[C@H](C1)[C@H](c1ccc(C#CCC(C)C)cc1)[C@@H]2CO | -1.7[25 µM]
COc1cccc(NC(=O)N2CC(=O)N3[C@H](CO)[C@@H](c4ccc(C#CCC5CCCC5)cc4)[C@H]3C2)c1 | 64.0*[25 µM]
O=C(/C=C/c1ccc2c(c1)OCO2)c1ccccn1 | -87.2
COc1ccc(NC(=O)Nc2ccc3c(c2)C(=O)N([C@@H](C)CO)C[C@@H](C)[C@@H](CN(C)Cc2ccc(C(F)(F)F)cc2)OCCCC[C@@H](C)O3)cc1 | 1.0
COc1ccc(CN(C)C[C@@H]2Oc3ccc(NC(=O)Nc4c(C)noc4C)cc3C(=O)N([C@@H](C)CO)C[C@@H]2C)cc1 | -3.3[25 µM]
N#C[C@H]1[C@H](c2ccc(C#Cc3ccccc3F)cc2)[C@@H](CO)N1C(=O)C1CCCCC1 | 62.4*
O=C(Nc1ccc(S(=O)(=O)N2CCCC2)cc1)c1cnccn1 | -2.9
CC(=O)Cn1ncc(Br)c(Br)c1=O | 99.5*
O=C(C1CCCC1)N1CC(=O)N2[C@H](C1)[C@H](c1ccc(C#CCc3ccccc3)cc1)[C@@H]2CO | 23.9

High-throughput results from PubChem.
